Several values for one entry are separate records, joined by “and”; a condition that tells them apart may be missing. Equal values may be shown once. Compounds without any hit were thinned out: in the full panel of roughly 83,000, 20% have a hit.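 In brief: 96-well plates, 48 h treatment, single concentration, percent growth endpoint.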 A number with no mark means an inactive call. Activity calls are given as the source filed them. Rule for the calls: active = growth percent below 10; inactive = the rest.
test system: MDA-MB-468 breast; experiment: NCI-60 one-dose screen, 48 h (100 = growth as untreated, 0 = no growth, -100 = all killed); conditions: 10 µM unless noted

Compound | growth
CCOC(=O)C(=CNc1cnc(Nc2ccc(N3CCOCC3)cc2)nc1Oc1ccc(OC)cc1)C(=O)OCC | 61.5%
COc1ccc(-c2cc(-c3nnc(SCC(=O)Nc4ccc(C(C)=O)cc4)o3)c3ccccc3n2)cc1 | 45.5%
COc1ccc(-c2nc(/C=C3\C(=O)N(C)c4ccccc43)c3ccccn23)cc1 | 98.5%
C=C(C)[C@@H]1CCC[C@]2(C(=O)O)CC[C@]3(C)[C@@H](CC[C@@H]4[C@@]5(C)C/C(=C/c6ccncc6)C(=O)C(C)(C)[C@@H]5CC[C@]43C)[C@@H]12 | 16.6%
Cn1c(=O)n(-c2ccc(C(C)(C)C#N)cc2)c2c3cc(-c4cnc5ccccc5c4)ccc3ncc21 | -24.6% (active) and -48.4% (active)
CCOC(=O)C1=C(N)Oc2c(sc3c(F)cccc23)C1c1ccc(O)cc1 (stereo not given) | 15.3%
Cc1cc(NC(=O)c2cccc(C(F)(F)F)c2)ccc1-n1ccc2c(NC(=O)c3ccccc3)nccc21 | 111%
O=C(NCCCl)c1cc(Cl)cc(Cl)c1 | 108%
CCOC(=O)c1sc(NCC(=O)Nc2cccc([N+](=O)[O-])c2)c(C(=O)OCC)c1C | -47.4% (active)
FC(F)(F)c1cc(Nc2ccc3c(OCCCN4CCOCC4)cccc3n2)ccc1Cl | 38.3%
CN(C)S(=O)(=O)c1ccc(-c2nc(C(Cl)Cl)nc3cc(-c4ccccc4)nn23)cc1 | 60.7%
C#Cc1cccc(Nc2nc3cc([N+](=O)[O-])ccc3nc2Nc2ccc(O)cc2)c1 | 27.1%
O=C(O)Cc1cc(=O)[nH]n(-c2ccccc2)c1=O | 102%
COc1ccc(-c2cc(=O)n(-c3nc4ccccc4[nH]3)[nH]2)cc1OC | 83%
C=C1CCC2C3(C)COC(c4c(OC)cccc4OC)OC3CCC2(C)C1C/C=C1/C(=O)OCC1O (stereo not given) | 20.2%
COC(=O)C12C3C(=O)N(c4ccc(OC)cc4)C(=O)C3C(c3cn(-c4ccccc4)nc3C)N1[C@H](c1cn(-c3ccccc3)nc1C)[C@@H]1C(=O)N(c3ccc(OC)cc3)C(=O)[C@@H]12 (stereo not given in full) | 97.4%
O=C(Nc1ccc(Oc2ccc(F)cc2)c(Cl)c1)c1cccnn1 | 39.3%
CNCCNc1nc2ccccc2c2c(=O)c3cccc(OC)c3sc12 | 20.9%
O=c1c2cccc3c(Nc4ccc(F)cc4)ccc(c32)c2nc3ccccc3n12 | -43.8% (active)
O=C1c2ccccc2C(=O)c2c1cccc2-n1nnc2ccccc21 | 109%

Compound | growth
CN1CCN(c2ccc(Nc3nc(NCCCNS(=O)(=O)c4cccc5ccccc45)c4sccc4n3)cc2)CC1 | -70.5% (active)
COc1cc(-c2nn(-c3ccc(C)cc3)cc2C(=O)O)ccc1O | 121%
Cc1cccc(C)c1NCc1nc(-c2ccccc2)n[nH]1 | 122%
COC(=O)[C@]12CC[C@@H](C)[C@H](C)[C@@H]1C1=CC[C@@H]3[C@@](C)(CC#N)C4=C(C[C@@]3(C)[C@]1(C)CC2)OC[C@]4(C)C=O | -83% (active)
CCCCCCCCCCCCCC[N+](C)(C)CCCCCCCCCCCCCC | 21.4%
Cc1ccc(NC(=O)N[C@@H](Cc2cc(F)cc(F)c2)C(=O)NC2C(=O)N3CCC[C@H]3C(=O)N3CCCC[C@H]3C(=O)N[C@@H](C)C(=O)N3C[C@H](C)C[C@H]3C(=O)O[C@H]2C)c(F)c1 (stereo not given in full) | -12.1% (active)
O=C(Nc1cccc(Cl)c1)Nc1nc2ccc([N+](=O)[O-])cc2s1 | -29.1% (active)
CC(=O)Nc1ccc([I+]c2ccc([N+](=O)[O-])cc2)cc1 | 41.7%
N#C/C(=C\c1c(-c2ccccc2)[nH]c2ccccc12)S(=O)(=O)c1ccccc1 | 20.5%
CCOc1ccc(C(=O)Cc2ccccc2)cc1 | 90.2% and 96%
COc1cc(/C=C2\COc3ccc(-c4ccccc4)cc3C2=O)cc(OC)c1 | 69.3%
CSc1nc2c(c(=O)[nH]1)C(c1ccc(C)cc1)C=C(C(=O)O)N2 (stereo not given) | 114%
COc1ccc(Cl)cc1NC(=O)c1cc2c(n1C)-c1nc(NC(=O)C(C)(C)C)sc1CC2 | 96.7%
COc1cc(/C=C/C(=O)c2c(C)oc3nc[nH]c(=O)c23)ccc1O | 113%
N#CCCc1ccc(O)cc1 | 104%
Nc1c(C(=O)Nc2ccccc2)sc2nc3c(cc12)CCCC3 | 31.1%
CC(=O)c1cc2c(N)c(C(=O)Nc3cncc4ccccc34)sc2nc1C | 97%
O=C(Nc1cccc(Cn2c(=O)[nH]c3ccc(Oc4ncccn4)cc3c2=O)c1)c1cc(Cl)cc(Cl)c1 | 50.5%
Oc1ccc(CSc2nnc(-c3ccncc3)n2-c2ccccc2)c2cccnc12 | 14.2%
C=C1C(=O)O[C@H]2[C@H]1CC/C(COC(=O)N[C@H](Cc1c[nH]c3ccccc13)C(=O)OC)=C\CC[C@@]1(C)O[C@@H]21 | 22.5%

From PubChem BioAssay (NCI)
